# According to the supplement of paper PMC6555819:
# Assays:
# Experiment in all cases: PBM binding z-score (relative to random genomic background probes); higher = stronger binding; sequences stand for … in GC…GCGATTGACAGCGTAGAATGAAGG
# [1] = system: PPARg:RXRa DBDmut IVT, anti-RXR (DBD mutation: RXRa K156A/R161A, NR concentration 270 nM, RXRa partner concentration 90 nM)
# Outline: (§1)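 Random background probes are the reference for binding z-scores. These scores derive from regression-normalized fluorescence on custom Agilent 4×180K protein-binding microarrays incubated 1 h with ligand-free nuclear receptor dimers. Binding was detected with antibodies against each partner (one per run).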
# [2] = system: PPARg:RXRa IVT, anti-PPARg (NR concentration 270 nM, RXRa partner concentration 90 nM)
# Outline: as §1
# [3] = system: PPARg DBDmut:RXRa IVT, anti-PPARg (DBD mutation: PPARg1 K132A/R137A, NR concentration 270 nM, RXRa partner concentration 90 nM)
# Outline: as §1
# [4] = system: PPARg DBDmut IVT, anti-PPARg (DBD mutation: PPARg1 K132A/R137A, NR concentration 270 nM)
# Outline: as §1
# [5] = system: PPARg homodimer (NR concentration 180 nM)
# Outline: as §1
# [6] = system: PXR:RXRa (NR concentration 270 nM, RXRa partner concentration 90 nM)
# Outline: as §1
# [7] = system: PXR homodimer (NR concentration 270 nM)
# Outline: as §1
# [8] = system: RARa:RXR (NR concentration 270 nM, RXRa partner concentration 90 nM)
# Outline: as §1
# [9] = system: RARa homodimer (NR concentration 270 nM)
# Outline: as §1
# [10] = system: RARb:RXRa (NR concentration 270 nM, RXRa partner concentration 90 nM)
# Outline: as §1
sequence,measurement,setting,value
GGAACGAGGGCATTCGAGTTGATAGTATGGCGAT,PBM binding z-score,[1],3
same,PBM binding z-score,[2],2.29
same,PBM binding z-score,[3],-0.142
same,PBM binding z-score,[4],-0.408
same,PBM binding z-score,[5],-0.115
same,PBM binding z-score,[6],4.11
same,PBM binding z-score,[7],1.45
same,PBM binding z-score,[8],0.744
same,PBM binding z-score,[9],0.0734
same,PBM binding z-score,[10],1.98
AGAACGAGGTTATTAAGATCAGGGAATTGCGGTC,PBM binding z-score,[1],2.38
same,PBM binding z-score,[2],2.16
same,PBM binding z-score,[3],0.246
same,PBM binding z-score,[4],0.0385
same,PBM binding z-score,[5],0.237
same,PBM binding z-score,[6],1.04
same,PBM binding z-score,[7],0.955
same,PBM binding z-score,[8],1.08
same,PBM binding z-score,[9],-0.125
same,PBM binding z-score,[10],1.32
CTACCAAGGTGAACAAGGTCGTAGATTACTATTC,PBM binding z-score,[1],2.43
same,PBM binding z-score,[2],2.87
same,PBM binding z-score,[3],0.349
same,PBM binding z-score,[4],0.813
same,PBM binding z-score,[5],0.756
same,PBM binding z-score,[6],2.37
same,PBM binding z-score,[7],0.924
same,PBM binding z-score,[8],2.56
same,PBM binding z-score,[9],0.0983
same,PBM binding z-score,[10],2.17
TCATATAGGTAAACAAGTGAAAGTCCGTAAGTTA,PBM binding z-score,[1],3.94
same,PBM binding z-score,[2],2.87
same,PBM binding z-score,[3],1.04
same,PBM binding z-score,[4],0.969
same,PBM binding z-score,[5],0.811
same,PBM binding z-score,[6],0.871
same,PBM binding z-score,[7],0.525
same,PBM binding z-score,[8],0.876
same,PBM binding z-score,[9],1.3
same,PBM binding z-score,[10],0.893
CCTAGTTGGTCAGGAGGTGACACACCGGATATGA,PBM binding z-score,[1],0.676
same,PBM binding z-score,[2],2.36
same,PBM binding z-score,[3],0.321
same,PBM binding z-score,[4],-0.109
same,PBM binding z-score,[5],1.41
same,PBM binding z-score,[6],0.171
same,PBM binding z-score,[7],0.895
same,PBM binding z-score,[8],0.496
same,PBM binding z-score,[9],0.818
same,PBM binding z-score,[10],1.25
TGGAGTAGGTTACCAATGGGGCATTCAGCTTTCT,PBM binding z-score,[1],4.44
same,PBM binding z-score,[2],4.65
same,PBM binding z-score,[3],0.93
same,PBM binding z-score,[4],1.38
same,PBM binding z-score,[5],1.1
same,PBM binding z-score,[6],0.359
same,PBM binding z-score,[7],-0.17
same,PBM binding z-score,[8],0.243
same,PBM binding z-score,[9],0.592
same,PBM binding z-score,[10],1.21
AATAGCAGGCCAAGGGTCACTCAAGATTAGTCCG,PBM binding z-score,[1],2.14
same,PBM binding z-score,[2],4.27
same,PBM binding z-score,[3],0.158
same,PBM binding z-score,[4],-0.162
same,PBM binding z-score,[5],1.57
same,PBM binding z-score,[6],3.26
same,PBM binding z-score,[7],-0.222
same,PBM binding z-score,[8],4.09
same,PBM binding z-score,[9],0.758
same,PBM binding z-score,[10],3.54
TGAATAAGGTTATAAGATCAGGGAACGTTGCAAA,PBM binding z-score,[1],0.667
same,PBM binding z-score,[2],1.08
same,PBM binding z-score,[3],1.27
same,PBM binding z-score,[4],0.778
same,PBM binding z-score,[5],0.811
same,PBM binding z-score,[6],0.858
same,PBM binding z-score,[7],-0.117
same,PBM binding z-score,[8],1.6
same,PBM binding z-score,[9],0.729
same,PBM binding z-score,[10],1.67
TCTTGGAGATCAAAGGTTAAGAAAGCCGAAGCCT,PBM binding z-score,[1],1.05
same,PBM binding z-score,[2],2.18
same,PBM binding z-score,[3],-0.186
same,PBM binding z-score,[4],-0.682
same,PBM binding z-score,[5],0.267
same,PBM binding z-score,[6],2.44
same,PBM binding z-score,[7],-0.521
same,PBM binding z-score,[8],3.89
same,PBM binding z-score,[9],-0.387
same,PBM binding z-score,[10],1.9
TCTATTAGTTGATTAGGGCGACCGAAACAGCGGA,PBM binding z-score,[1],2.11
same,PBM binding z-score,[2],0.486
same,PBM binding z-score,[3],0.791
same,PBM binding z-score,[4],0.554
same,PBM binding z-score,[5],0.93
same,PBM binding z-score,[6],0.452
same,PBM binding z-score,[7],0.338
same,PBM binding z-score,[8],0.407
same,PBM binding z-score,[9],1.27
same,PBM binding z-score,[10],0.629
CCTACTGGGCCATCAGGTCGTTGATATCAACGTT,PBM binding z-score,[1],4.23
same,PBM binding z-score,[2],4.12
same,PBM binding z-score,[3],-0.38
same,PBM binding z-score,[4],-0.752
same,PBM binding z-score,[5],0.382
same,PBM binding z-score,[6],0.0795
same,PBM binding z-score,[7],-0.323
same,PBM binding z-score,[8],0.272
same,PBM binding z-score,[9],-0.616
same,PBM binding z-score,[10],0.569
TCTAGTTGGTCAAAGGTCACACACTCGAAATGCG,PBM binding z-score,[1],3.69
same,PBM binding z-score,[2],6.56
same,PBM binding z-score,[3],2.18
same,PBM binding z-score,[4],2.02
same,PBM binding z-score,[5],6.43
same,PBM binding z-score,[6],6.12
same,PBM binding z-score,[7],1.83
same,PBM binding z-score,[8],7.45
same,PBM binding z-score,[9],3.65
same,PBM binding z-score,[10],5.09
CCGACTGGGGCATAACGTTACCATAAGCCAGCCC,PBM binding z-score,[1],2.66
same,PBM binding z-score,[2],1.66
same,PBM binding z-score,[3],-0.938
same,PBM binding z-score,[4],-1.07
same,PBM binding z-score,[5],-0.33
same,PBM binding z-score,[6],-0.824
same,PBM binding z-score,[7],-0.237
same,PBM binding z-score,[8],-0.522
same,PBM binding z-score,[9],0.566
same,PBM binding z-score,[10],0.162
ATCTCTAGGTAAAGATATTTCAGTGAATGCAAAT,PBM binding z-score,[1],2.46
same,PBM binding z-score,[2],1.88
same,PBM binding z-score,[3],1.53
same,PBM binding z-score,[4],1.33
same,PBM binding z-score,[5],0.424
same,PBM binding z-score,[6],0.367
same,PBM binding z-score,[7],0.337
same,PBM binding z-score,[8],0.994
same,PBM binding z-score,[9],1.26
same,PBM binding z-score,[10],0.0831
CAAACTAGGTCAAGAAGTCAAAGTCCGCTTCCCG,PBM binding z-score,[1],7.86
same,PBM binding z-score,[2],8.35
same,PBM binding z-score,[3],2.53
same,PBM binding z-score,[4],3.42
same,PBM binding z-score,[5],2.98
same,PBM binding z-score,[6],1.49
same,PBM binding z-score,[7],0.206
same,PBM binding z-score,[8],2.77
same,PBM binding z-score,[9],0.734
same,PBM binding z-score,[10],4.05
GCTTCTAGGTCAGGTTGGTCAGCTAACGGGTACG,PBM binding z-score,[1],6.57
same,PBM binding z-score,[2],5.9
same,PBM binding z-score,[3],1.46
same,PBM binding z-score,[4],0.392
same,PBM binding z-score,[5],1.61
same,PBM binding z-score,[6],0.562
same,PBM binding z-score,[7],0.241
same,PBM binding z-score,[8],1.26
same,PBM binding z-score,[9],0.169
same,PBM binding z-score,[10],3.53
CCTACTGGGCCACGAAGGGTCATTGATTCAGTGA,PBM binding z-score,[1],4.42
same,PBM binding z-score,[2],5.28
same,PBM binding z-score,[3],-0.0977
same,PBM binding z-score,[4],-1.2
same,PBM binding z-score,[5],1.51
same,PBM binding z-score,[6],3.23
same,PBM binding z-score,[7],0.0111
same,PBM binding z-score,[8],3.46
same,PBM binding z-score,[9],0.673
same,PBM binding z-score,[10],2.82
CCTGCTAGGTCAATGGTCACCTAAAGCAGCTCGC,PBM binding z-score,[1],3.93
same,PBM binding z-score,[2],4.42
same,PBM binding z-score,[3],0.106
same,PBM binding z-score,[4],-0.848
same,PBM binding z-score,[5],1.21
same,PBM binding z-score,[6],1.24
same,PBM binding z-score,[7],-0.353
same,PBM binding z-score,[8],2.13
same,PBM binding z-score,[9],-0.122
same,PBM binding z-score,[10],3.96
